This passage reports inhibition results from PubChem BioAssay AID802 (Columbia University Molecular Screening Center, 2007).

The campaign covered roughly 95,000 compounds. About 460 (0.48%) were called active. The list comes from a sample in which actives are over-represented; it also holds similar structures and randomly drawn compounds. Values without a mark were called inactive.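 Rule for the calls: active = inhibition above the batch mean plus 3 SD, with images confirmed as a hit by eye (cut at about 37% in these data); inconclusive = inhibition above that limit but hit not confirmed in images; inactive = inhibition not above that limit.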

This experiment in a line: blockers of endothelial VCAM-1 upregulation by TNFa – imaging, HUVEC, TNFa stimulus, immunofluorescence, primary screen (AID 802).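 Note: 0% = TNF-stimulated DMSO wells and 100% = unstimulated control wells.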 The following applies: HUVEC TNFa-induced VCAM-1 immunofluorescence, high-content imaging; at 2 µM; stronger effect = higher value.
Usually inhibition stands for the relative decrease from the control value, in per cent. For the compound `CCOC(=O)N1CCN(C(=O)COc2ccc(Br)cc2)CC1`, the inhibition was -1.9%.
For `COc1ccc(/C=N\NC(=O)c2sc(N)nc2C)cc1OC`, the inhibition was -10.1%.
Consider `Cc1cc(C)n(-c2nnc(C)n2NC(=O)c2cccc(Cl)c2)n1`, for which the inhibition is -8.8%.
`COC(=O)c1cc(OC)c(OC)cc1NC(=O)CSc1ccc(C)cc1`: the inhibition was -25%.
Next, `C=CCn1c(SCC(=O)c2ccc(Br)cc2)nnc1C(C)NC(=O)Cc1ccc(OC)cc1` (stereo not given): 12.4%.
With `CCOC(=O)c1c(NC(=S)Nc2ccccc2)sc2c1CCN(C)C2` the figure was 12.8%; with `Cc1ccc(NC(=S)Nc2ncccc2C)c(C)c1`, 2.5%.
`C=CCOC(=O)C1=C(C)NC(C)=C(C(=O)OCC=C)C1c1cccs1`: the inhibition was 3.8%.
In the case of `CCNC(=O)c1sccc1-n1cccc1`, the inhibition was 32%.
Turning to `Cc1ccc(F)cc1NC(=O)c1ccc2c(c1)OCO2`, the inhibition was 96.8% (active).
With `CCOC(=O)N1CCN(C(=O)CSc2ccc(Cl)cc2)CC1` the figure was -18.1%; with `CCc1cc(C(c2ccccc2OC)N2CCOCC2)c(NC(=O)c2ccccc2)s1` (stereo not given), 3.5%.
As to `CC(=O)c1cccc(S(=O)(=O)N2CCC(n3nnc4cc(F)ccc43)CC2)c1`, the inhibition was 54.7% (active).
`CCCSC(=S)NC1CCS(=O)(=O)C1` (stereo not given): the inhibition is 4.3%.
Turning to `CN(NC(=O)c1ccccc1)c1nc2ccccc2nc1C(F)(F)F`, the inhibition was 11.7%.
Consider `COc1cc(CC(=O)NCc2cccs2)cc(OC)c1OC`, for which the inhibition is 4.1%.
Regarding `O=C(Cc1ccc(-n2c(=O)[nH]c3ccccc3c2=O)cc1)N1CCN(c2cccc(Cl)c2)CC1`, the inhibition was 1.3%.
In the case of `O=c1[nH]c(CSc2ncc(-c3ccc(F)cc3)n2Cc2ccco2)nc2ccccc12`, the inhibition is -0.9%.
For `Cc1ccc(SCC(=O)c2cc(C)c(OC(=S)N(C)C)c(C)c2)cc1`, the inhibition was 8.8%.
With `O=C(NCCCN1CCOCC1)c1cnn2c(-c3ccccc3)cc(-c3ccccc3)nc12` the figure was 12%; with `CCOC(=O)N1CCN(C(c2cccnc2)c2ccc3cccnc3c2O)CC1` (stereo not given), 9.9%.
In the case of `CC1CCN(S(=O)(=O)c2ccc(S(=O)(=O)NCc3ccco3)cc2)CC1`, the inhibition is -20.1%.
`CC1CC(C)CN(S(=O)(=O)c2cccc(C(=O)N3C(=O)c4cccc(N)c4C3=O)c2)C1` (stereo not given): the inhibition is -20.1%.
Turning to `Cc1ccoc1C(=O)Nc1cccc(Oc2ccccc2)c1`, the inhibition was -7.5%.
`CCCCCCC12CCC(C(=O)O)(CC1)CC2`: the inhibition is 25.1%.
With `O=C(Nc1ccc(Cl)cc1)c1ccsn1`, the inhibition was -10%.
With `COc1ccc(Nc2cc(=O)oc3ccccc23)cc1` the figure was 88.9% (active); with `Cc1ccc(-c2nc3ccccc3[nH]2)cc1N`, 4.2%.
Regarding `CC(C)(C)OC(=O)c1c(N)n(CCCN2CCCC2=O)c2nc3ccccc3nc12`, the inhibition was -22.1%.
Next, `CC(C)CNC(=S)NNC(=O)c1nn(C)cc1Cl`: 5.2%; `CC(C)c1nc(N2CCOCC2)c(C#N)c2c1COC(C)(C)C2`: -40.7%; `Cc1nnc(SCc2nc3ccccc3nc2C)s1`: -5.5%.
`CC(=O)c1cn(CCCCCCCCCCn2cc(C(C)=O)c(=O)[nH]c2=O)c(=O)[nH]c1=O`: the inhibition was 5.5%.
Next, `Cc1ccc(Nc2nc(C)cc(C)c2C(N)=O)cc1`: 7.1%; `COc1ccc(/C=N/Nc2nc3ccccc3o2)cc1OC`: -32.9%.
`O=S(=O)(Cc1cc(Sc2ccccc2)nc(-c2ccccc2)n1)c1ccccc1`: the inhibition is -28.4%.
Take `CN(CC#CCC(c1ccccc1)c1ccccc1)C(C)(C)C`: the inhibition is 5.2%.
Next, `CC(=O)c1ccc(Oc2cc(C)nc(-n3nc(C)cc3C)n2)cc1`: 75.8% (active).
As for `CSCc1cc(N2CCOCC2)nc(SCc2ccc(Cl)cc2Cl)n1`, the inhibition is 5.1%.
With `CCOC(=O)C1(S(=O)(=O)c2ccccc2)CCN(Cc2ccccc2)CC1` the figure was -5.9%.
Next, `COCCNC(=O)c1onc(CSc2cccc(C)c2)c1C(=O)O`: 13.5%; `Cc1ccccc1N1CCN(CCCOc2ccc3c(C)cc(=O)oc3c2)CC1`: -7.7%.
Next, `Cc1cccc(C)c1NC1=NC(=S)N(c2ccc(N(C)C)cc2)C1(C)C`: -2.5%.
Turning to `COc1ccc(CN(C(=O)CSc2nnc(-c3ccc(OC)c(OC)c3)o2)c2ccc(F)cc2)cc1`, the inhibition is 17.6%.
Next, `O=C(c1ccc(Cl)cc1)c1cnc(Nc2ccccc2)s1`: 4.4%; `O=C(c1ccccn1)c1ncc(C(F)(F)F)cc1Cl`: 2.2%.
Next, `Cc1ccccc1CS(=O)(=O)CC1(O)CCN(C(=O)c2cccc(C(F)(F)F)c2)CC1`: -2%.
As for `Cc1ccc(-c2nn(C(C)(C)C)c3ncnc(N)c23)cc1`, the inhibition was 40.8% (active).
As for `COc1cc(C(=O)N2CCN(C/C=C/c3ccccc3)CC2)cc(OC)c1C`, the inhibition was -10.4%.
As to `CCC(C)(C)n1nnnc1CN1CCN(c2nc3ccc(C)cc3cc2C#N)CC1`, the inhibition was 3.1%.
As for `COc1ccccc1/C=C/C1=NC(=C\N(C)C)/C(=O)O1`, the inhibition is 5.1%.
With `CCN(CC)c1ccc(/C=N/Nc2nc(C)cc(=O)[nH]2)cc1` the figure was 11.9%; with `CCn1c2ccccc2c2cc(NC(=O)C/C(C)=N/NC(=O)c3ccccc3N)ccc21`, 1.3%; with `CS(=O)(=O)c1sc2nc(-c3ccccc3)cc(-c3ccccc3)c2c1N`, -20.3%.
Next, `Cc1c(NC(=O)/C=C/C(=O)O)cccc1[N+](=O)[O-]`: 3.3%; `COc1cccc(CNc2nc3nc4c(c(=O)n3[nH]2)CCC4)c1`: 15.2%.
On to `CCOc1ccc(NC(=O)CCS(=O)(=O)c2ccc3c(c2)CCCN3C(=O)CC)cc1`, for which the inhibition is 0.8%.
Consider `CCOC(=O)C(=O)Nc1nc(-c2ccccc2)c(CC)s1`, for which the inhibition is 4.9%.
With `O=C(N/N=C\c1ccc(-c2ccc(Cl)c(Cl)c2)o1)C(=O)N1CCCC1` the figure was -4.3%; with `CCOc1ccccc1NC(=O)c1cccnc1`, -0.4%.
For the compound `O=C(Nc1cc(-c2nn(CC(=O)N3CCCCC3)c(=O)c3ccccc23)ccc1N1CCOCC1)c1ccc(Cl)cc1`, the inhibition was 12.6%.
Consider `CC(C)c1ccc(/C=C/C(=O)NNC(=O)c2cccnc2)cc1`, for which the inhibition is -5.5%.
Consider `Cc1ccc(-n2nc3ccc(NC(=O)/C=C/c4ccco4)cc3n2)cc1C`, for which the inhibition was 46.8% (active).
Next, `COc1ccc(C2C(C(C)=O)=C(O)C(=O)N2c2nccs2)cc1` (stereo not given): 12.3%.
Consider `Cc1ccc(C2(C(F)(F)F)N=C3Sc4cc(C)cc(C)c4N3C(=O)N2)cc1` (stereo not given), for which the inhibition is 7.1%.
With `COc1cc(/C=C2\SC(=S)N(Nc3ncc(C(F)(F)F)cc3Cl)C2=O)cc(OC)c1OC` the figure was 14.4%; with `O=C(Nc1ccccc1)c1nnsc1S(=O)(=O)c1ccc(Cl)cc1`, 59.3% (active).
Turning to `COCCNS(=O)(=O)c1cc(Br)ccc1OC`, the inhibition is -35.9%.
As for `COc1ccc(C(=O)NN(C)c2nc(-c3ccccc3)cc(C)c2S(C)(=O)=O)cc1`, the inhibition was 16.7%.
Turning to `O=C(CSc1ncnc2c1cnn2CCc1ccccc1)Nc1ccc(F)cc1`, the inhibition is 1.7%.
Regarding `Cc1cc(Oc2ccccc2)nc(N2CCOCC2)n1`, the inhibition was 0.8%.
Next, `O=S(=O)(c1cccc(S(=O)(=O)N2CCC(n3nnc4ccccc43)CC2)c1)N1CCCCC1`: -12.3%; `Cc1cc2cc(CNC(=O)c3cccs3)ccc2[nH]1`: 11.4%; `Cc1ccc(C2C(C#N)C(C#N)N3CCCN23)cc1` (stereo not given): -8%.
In the case of `CC(C)=CC(=O)Nc1nnc(-c2ccc(F)cc2)s1`, the inhibition was 6.5%.
For the compound `CC1(C)CC(CC(=O)O)C(=O)O1` (stereo not given), the inhibition was 20.1%.
As for `Cn1c(NN)nc2sc3c(c2c1=O)CCC3`, the inhibition was 27.5%.
Next, `Cc1cc(C(F)F)n2nc(C(=O)Nc3ccc(S(=O)(=O)NC45CC6CC(CC(C6)C4)C5)cc3)nc2n1`: 5.2%; `Cc1ccc(/C=N/NC(=O)c2sccc2OCc2ccc(F)cc2)cc1`: 4%; `Cc1nc([N+](=O)[O-])nn1C12CC3CC(CC(Br)(C3)C1)C2`: 11.3%.
As to `Cc1cccc(S(=O)(=O)CC(=O)Nc2nc(-c3ccccc3)cs2)c1`, the inhibition was -5.3%.
With `O=C(CS(=O)(=O)c1cn(Cc2cccc(F)c2)c2ccccc12)N1CCCCC1`, the inhibition is 50.1% (active).
Take `CCOC(=O)Cc1csc(NC(=O)CSc2nnc(-c3cccnc3)n2Cc2ccco2)n1`: the inhibition is 15.6%.
Regarding `O=C(c1ccc2c(c1)OCCO2)C1CCN(S(=O)(=O)c2cccc(F)c2)CC1`, the inhibition is -12.7%.
Turning to `CCCNC(=O)NCc1ccc(N2CCCC2=O)cc1`, the inhibition is 3.5%.
With `O=C(NC1(C(F)(F)F)NC(=O)N(Cc2cccnc2)C1=O)c1ccccc1Cl` (stereo not given) the figure was 8.4%.
Take `CCC(=O)Nc1cccc(NC(=O)c2cccnc2)c1`: the inhibition is 7.8%.
For `CCOc1ccc(C(=O)NC2CCN(C(=O)Nc3ccccc3OC)CC2)cc1`, the inhibition was -14.1%.
Regarding `Cc1cc2cc3c(cc2nc1SCC(=O)Nc1c(C)cccc1C)CCC3`, the inhibition was 6%.
With `CCOC(=O)c1c(N=CN(C)C)c(C#N)c2n1CCCC2` the figure was 8.7%; with `COc1ccc(N2CCN(Cc3cc(=O)oc4ccc5ccccc5c34)CC2)cc1`, 9.8%.
`O=C(Nc1ccccc1)c1ccc2nsnc2c1`: the inhibition was -11.1%.
As to `COc1ccc(Nc2ncc(C(=O)N3CCN(c4ccccc4OC)CC3)c3ccccc23)cc1`, the inhibition was 26.1%.
Take `O=C1CSC(c2cccc(F)c2)N1c1ccc(O)cc1` (stereo not given): the inhibition is -1.8%.
With `C/C(=C\C(=O)c1ccccc1)Nc1cccc(O)c1` the figure was -2.3%.
